Screens (PubChem)
3T3 cytotox = cytotoxic compounds in NIH 3T3 cells; NIH 3T3 viability, CellTiter-Glo ATP luminescence, 48-72 h; Potency, µM (titrated, usually from 96.7 µM), without a hit: top-dose activity change, negative = cytotoxicity, hits mostly inhibitors; hit rate 4.3% among 94,000; further: nearly all actives have a fitted effect of over 55% in size
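NIH 3T3 cells at 400 cells/well received 23 nL of compound by pintool and were incubated 48 or 72 h at 37 °C. Viability was read as ATP-coupled CellTiter-Glo luminescence.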
NPR1 antag = human Npr1 receptor antagonism; P16066; hit rate 1.6% among 76,000; HEK293 hNpr1 GloSensor cGMP, ANP-stimulated luminescence; Potency, µM (series often up to 46.3 µM), without a hit: at the highest dose activity change, negative = inhibition, hits mostly inhibitors; AID 1347048; calls by dose curve; further: nearly all actives have a fitted effect of over 60% in size
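HEK293 cells stably expressing human Npr1 and cGMP GloSensor pGS-40F, loaded 2 h with 2% GloSensor reagent, given compound 30 min at room temperature. Luminescence read before and 20 min after 0.1 nM hNppA.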
HEK cytotox = cytotoxic compounds in HEK 293 cells; HEK 293 viability, ATP luminescence (CellTiter-Glo), 48-72 h; Potency, µM (doses to about 115 µM), for the others: at the highest dose activity change, negative = cytotoxicity, actives largely listed as inhibitors; hit rate 6.6% among 94,000; further: nearly all actives have a fitted effect of over 60% in size
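HEK 293 cells seeded at 250 cells/well were exposed to compound for 48 or 72 hr at 37 degree Celsius. Viability taken as ATP content by CellTiter-Glo luminescence.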
Luciferase inh = blocks purified firefly luciferase enzyme activity | hit rate 2.5% among 76,000 | purified P. pyralis luciferase, luminescence, biochemical | Potency, µM (highest dose often 115 µM), hits mostly inhibitors | P08659; further: nearly all actives have a fitted effect of over 65% in size
Target sequence (P08659 whole entry, looked up): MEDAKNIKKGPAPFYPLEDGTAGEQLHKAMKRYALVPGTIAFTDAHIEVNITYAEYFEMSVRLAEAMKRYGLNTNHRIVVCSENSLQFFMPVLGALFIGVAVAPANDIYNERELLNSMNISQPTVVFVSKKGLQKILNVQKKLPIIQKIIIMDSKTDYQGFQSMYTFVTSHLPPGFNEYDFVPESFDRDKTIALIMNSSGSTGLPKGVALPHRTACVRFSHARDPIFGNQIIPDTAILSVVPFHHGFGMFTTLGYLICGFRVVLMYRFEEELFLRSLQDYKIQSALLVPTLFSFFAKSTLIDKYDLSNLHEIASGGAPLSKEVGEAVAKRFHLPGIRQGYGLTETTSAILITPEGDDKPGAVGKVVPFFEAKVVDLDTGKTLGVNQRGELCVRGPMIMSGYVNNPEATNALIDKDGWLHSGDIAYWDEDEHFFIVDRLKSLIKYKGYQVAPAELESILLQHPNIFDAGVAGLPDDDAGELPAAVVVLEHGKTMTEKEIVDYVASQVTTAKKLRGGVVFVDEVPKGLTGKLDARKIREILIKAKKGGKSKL
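FLuc 10nM, D-luciferin 10uM, ATP 10uM, Mg acetate 10mM, Tris acetate pH 7.5, Tween/BSA; cpd qHTS; enzyme added last; CCD luminescence.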
Numbers without * were called inactive; [ ] = another dose, or the depositor's remark. Sampled rows, rich in hits. Any-hit rate of the full collection: about 11%. Unless noted, the call rests on the fitted dose curve; in most records, active means well fitted curve in the direction sought with a large enough effect; inconclusive means small, poorly fitted or top-dose-only effect, or another doubt; inactive means no such curve, though single readings can be large; an effect the other way counts as inactive or inconclusive. On the % scale 0 is the no-effect control and ±100 the full control effect; potency means the concentration at half of the fitted maximal effect.

`Cc1cc(Cl)ccc1NC(=O)CCn1ccn2nc3c(c2c1=O)CCCC3` gave 3T3 cytotox inconclusive, NPR1 antag -0.2%, HEK cytotox inconclusive and Luciferase inh inactive.
`COc1ccc(-c2cc3c(=O)n(CCNC(=O)c4ccccn4)ccn3n2)cc1` gave 3T3 cytotox -27.1%, NPR1 antag -10.9%, HEK cytotox -26.9% and Luciferase inh 7.94µM*.
`CC(=O)Nc1ccc([S+](=O)([O-])N2CCCN(CCn3nc4n(c3=O)CCCC4)CC2)cc1` gave 3T3 cytotox -20.7% and HEK cytotox -3.3%.
`O=C1CC2(CCN(c3nc(-c4ccccc4)no3)CC2)CN1Cc1ccccc1` gave 3T3 cytotox inconclusive, NPR1 antag inconclusive, HEK cytotox inconclusive and Luciferase inh inactive.
For Cc1ccccc1-c1nccc2c(=O)cc(C3=CCOCC3)oc12 the results were 3T3 cytotox inconclusive, NPR1 antag 0.7%[70.6 µM], HEK cytotox inconclusive and Luciferase inh inactive.
`COc1ccnc(-c2nnc3ccc(Nc4cc(OC)c(OC)c(OC)c4)nn23)c1` gave 3T3 cytotox 50.1µM*, NPR1 antag 2.2%[70.6 µM], HEK cytotox inconclusive and Luciferase inh inactive.
For CC(C)C[C@@H]1N[C@H](C(=O)NC2CC2)Cc2cn(Cc3nccn3C)c3cccc1c23 the results were 3T3 cytotox inconclusive, NPR1 antag -7.2%[70.6 µM], HEK cytotox inconclusive and Luciferase inh inactive.
Cc1cn2nc(C(=O)NCc3ccc(Cl)cc3)cc2c(N(C)Cc2ccccc2)n1 was read as 3T3 cytotox inconclusive, NPR1 antag -7.6%, HEK cytotox inconclusive and Luciferase inh inactive.
O=C1Cc2c(-c3ccc4ccccc4c3)n[nH]c2CN1CCc1ccncc1 was read as 3T3 cytotox inconclusive, NPR1 antag -20.2%[70.6 µM], HEK cytotox inconclusive and Luciferase inh inactive.
COc1ccc(Nc2ccc3c(n2)CN(Cc2nc4ccccc4s2)C(=O)CO3)cn1 was read as 3T3 cytotox inconclusive, NPR1 antag inconclusive, HEK cytotox 50.1µM* and Luciferase inh inconclusive.
Screening COc1ccc(Cl)cc1-c1ccc2c(c1)C(=O)N1CCN(C(=O)c3ccccc3)C[C@@H]1C(=O)N2 returned 3T3 cytotox inconclusive, NPR1 antag 1.6%, HEK cytotox 28.2µM* and Luciferase inh inactive.
`O=C(NCc1nnc2ccc(-c3ccc(F)cc3)nn12)c1ccoc1` gave 3T3 cytotox -10.5%, NPR1 antag 4.8%, HEK cytotox -1.2% and Luciferase inh inactive.
For Cc1nn(-c2ccccc2)c2c1C(C(C)C)N(C1CN(C(=O)c3ccc(C(F)(F)F)cc3)C1)C2=O (centres undefined) the results were 3T3 cytotox -22.4% and HEK cytotox inactive.
For COc1ccc(CN2Cc3cc(NC(=O)Cc4ccc(F)cc4)ccc3OC(C)C2=O)cc1 (centres undefined) the results were 3T3 cytotox inconclusive, NPR1 antag -12.9%, HEK cytotox 39.8µM* and Luciferase inh inactive.
`Cc1noc(C)c1S(=O)(=O)N1CCCC1c1nncn1C1CCCC1` (centres undefined) gave 3T3 cytotox -18.1% and HEK cytotox -21.5%.
For COCc1cc(C[C@H]2CNCC[C@H]2CC(=O)N(C)Cc2ccccc2)no1 the results were 3T3 cytotox -4.7%[174 µM], NPR1 antag -1.6%[70.6 µM], HEK cytotox -5.7%[172 µM] and Luciferase inh inactive.
`CC(=O)N1CCC(C2CCN(C(=O)c3cccc(C#N)c3)C2)CC1` (centres undefined) gave 3T3 cytotox -20.4% and HEK cytotox 1.7%.
Screening COc1ccc(F)cc1-c1ncc2c(n1)OCCN(c1cccc(C(F)(F)F)c1)C2=O returned 3T3 cytotox 35.5µM*, NPR1 antag -10.9%[70.6 µM], HEK cytotox inconclusive and Luciferase inh inactive.
Screening CN1CCN(c2cc(=O)c3ccnc(-c4cccc(F)c4)c3o2)CC1 returned 3T3 cytotox 35.5µM*, NPR1 antag -1.1%[70.6 µM], HEK cytotox -13.5%[172 µM] and Luciferase inh inactive.
Screening O=C(c1ccco1)N1CCC(n2cc(-c3nc(-c4ccccc4)no3)nn2)CC1 returned 3T3 cytotox inconclusive, NPR1 antag -1.6%, HEK cytotox inconclusive and Luciferase inh inactive.
Screening COc1ccc2c3c1CN(C(=O)NCc1ccccc1)CC3=CC(C)(C)CO2 returned 3T3 cytotox inconclusive and HEK cytotox 39.8µM*.
`Cc1ccccc1C(=O)N1CCC[C@H]1c1nc(-c2ccc(F)cc2)no1` gave 3T3 cytotox -19.0%, NPR1 antag -5.2%, HEK cytotox inconclusive and Luciferase inh inactive.
